Experiment [1] is described as follows: NCI Yeast Anticancer Drug Screen. Data for the rad50 strain (AID 155).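 Also: 0% = growth of vehicle-only cultures of the same strain.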 The note with it: S. cerevisiae rad50 strain growth inhibition, stronger effect = higher value. In outline:
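Cells are treated with compound, grown, and their growth is then scored against vehicle-only cultures of the same repair-deficient yeast strain.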

Experiment [2] in a line: NCI Yeast Anticancer Drug Screen. Data for the mec2-1 strain (AID 157). Particulars: S. cerevisiae mec2-1 strain, stronger effect = higher value. The procedure, abridged:
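Strain: mec2-1 (DNA repair/cell cycle alteration). Compound exposure, then growth measured; inhibition expressed relative to vehicle.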

The nature of experiment [3]: NCI Yeast Anticancer Drug Screen. Data for the sgs1 mgt1 strain (AID 161).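 Also: 0% = growth of cultures given vehicle only.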 The note with it: S. cerevisiae sgs1 mgt1 strain, stronger effect = higher value. In outline:
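Genetically altered yeast, compound exposure, growth inhibition relative to vehicle.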

The nature of experiment [4]: NCI Yeast Anticancer Drug Screen. Data for the cln2 rad14 strain (AID 165).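 Also: 0% = growth equal to vehicle treated cultures.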 Particulars: S. cerevisiae cln2 rad14 strain, stronger effect = higher value. In outline:
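Compounds are applied to the cln2 rad14 yeast strain, and growth is then compared with that of vehicle-treated cultures to give inhibition.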

The nature of experiment [5]: NCI Yeast Anticancer Drug Screen. Data for the mlh1 rad18 strain (AID 175). The note with it: S. cerevisiae mlh1 rad18 strain growth inhibition, stronger effect = higher value. The procedure, abridged:
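Read-out is yeast growth inhibition, calculated against vehicle-only controls. The compound was applied to a strain engineered with DNA damage repair alterations.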

Experiment [6] in a line: NCI Yeast Anticancer Drug Screen. Data for the bub3 strain (AID 167). The note with it: S. cerevisiae bub3 mutant strain, stronger effect = higher value. In outline: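 Part of a panel of yeast mutants defective in DNA damage repair or cell cycle regulation. Each strain is grown with compound, and inhibition is calculated relative to solvent-treated cultures.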
The mark [7] stands for this setting: at 5.0 µM (retest, dose inferred, filed as 0.5).
Setting [8] is: at 50.0 µM (retest, dose inferred, filed as 5.0).

About 79,000 compounds went through this panel and 15% of them were active in at least one assay; those are over-represented in the sample as a whole. Unmarked numbers belong to inactive results. Active and inactive are the calls of the source. Rule as the data show it: active = growth inhibition above about 70%; inactive = the rest.

As to `Cc1cc(O)c(C)c(C)c1N=Nc1ccccc1`, the growth inhibition was -157% in experiment [1] (setting [7]); -58% in experiment [1] (setting [8]); 56.4% in experiment [1] (at 50.0 µM); -52% in experiment [2] (setting [7]); -51% in experiment [2] (setting [8]); 6.3% in experiment [2] (at 50.0 µM). The growth inhibition was -68% in experiment [3] (setting [7]); -38% in experiment [3] (setting [8]); 58.5% in experiment [3] (at 50.0 µM); -63% in experiment [4] (setting [7]); -81% in experiment [4] (setting [8]); 16.8% in experiment [4] (at 50.0 µM). Further, the growth inhibition in experiment [5] (setting [7]) is -124%; in experiment [5] (setting [8]), -119%; in experiment [5] (at 50.0 µM) it was 87.5% (active).
Consider `CC(C)C1=CC(=O)C2=C(CCC3C(C)(C(=O)O)CCC[C@]23C)C1=O` (stereo partly specified), for which the growth inhibition in experiment [1] (setting [7]) is 7%; in experiment [1] (setting [8]), 99% (active); in experiment [1] (at 50.0 µM), 92.2% (active); in experiment [2] (setting [7]), 28%; in experiment [2] (setting [8]) it was 99% (active); in experiment [2] (at 50.0 µM), 93% (active). Besides, the growth inhibition was 20% in experiment [3] (setting [7]); 99% (active) in experiment [3] (setting [8]); 93.2% (active) in experiment [3] (at 50.0 µM); 15% in experiment [4] (setting [7]); 99% (active) in experiment [4] (setting [8]); 90.7% (active) in experiment [4] (at 50.0 µM). Besides, the results for the growth inhibition in experiment [5] (setting [7]), in experiment [5] (setting [8]) and in experiment [5] (at 50.0 µM) were 21%, 99% (active) and 91.7% (active), respectively.
For `CC(=O)OC1CCC2(C)C(=CCC3C2CCC2(C)C(C(C)N)CCC32)C1` (stereo unspecified), the growth inhibition was 8% in experiment [1] (setting [7]); 98% (active) in experiment [1] (setting [8]); 98.3% (active) in experiment [1] (at 50.0 µM); 18% in experiment [2] (setting [7]); 98% (active) in experiment [2] (setting [8]); 98.7% (active) in experiment [2] (at 50.0 µM). Further, the growth inhibition in experiment [3] (setting [7]) was 18%; in experiment [3] (setting [8]) it was 98% (active); in experiment [3] (at 50.0 µM) it was 93% (active); in experiment [4] (setting [7]) it was -62%; in experiment [4] (setting [8]), 96% (active); in experiment [4] (at 50.0 µM), 70.8% (active). Also, the growth inhibition in experiment [6] (setting [7]) is 1%; in experiment [6] (setting [8]), 78% (active); in experiment [6] (at 50.0 µM), 95.8% (active); in experiment [5] (setting [7]) it was 8%; in experiment [5] (setting [8]), 98% (active); in experiment [5] (at 50.0 µM), 98.1% (active).
For `OC1(c2ccccc2)c2ccccc2Sc2ccccc21`, the growth inhibition is 1% in experiment [1] (setting [7]); 99% (active) in experiment [1] (setting [8]); 99% (active) in experiment [1] (at 50.0 µM); 6% in experiment [2] (setting [7]); 99% (active) in experiment [2] (setting [8]); 99.2% (active) in experiment [2] (at 50.0 µM). In addition, the growth inhibition in experiment [3] (setting [7]) was 3%; in experiment [3] (setting [8]), 97% (active); in experiment [3] (at 50.0 µM), 99.2% (active); in experiment [4] (setting [7]), 8%; in experiment [4] (setting [8]), 99% (active); in experiment [4] (at 50.0 µM), 99% (active). In addition, the growth inhibition was -16% in experiment [6] (setting [7]); 98% (active) in experiment [6] (setting [8]); 99.3% (active) in experiment [6] (at 50.0 µM); 7% in experiment [5] (setting [7]); 97% (active) in experiment [5] (setting [8]); 99.1% (active) in experiment [5] (at 50.0 µM).
For the compound `CN1CCCCC1c1cc2c3ccccc3ccn2c1-c1ccccc1` (stereo unspecified), the growth inhibition is 71% (active) in experiment [1] (setting [7]); 95% (active) in experiment [1] (setting [8]); 96.5% (active) in experiment [1] (at 50.0 µM); 62% in experiment [2] (setting [7]); 99% (active) in experiment [2] (setting [8]); 98.3% (active) in experiment [2] (at 50.0 µM). The growth inhibition is 75% (active) in experiment [3] (setting [7]); 94% (active) in experiment [3] (setting [8]); 98.7% (active) in experiment [3] (at 50.0 µM); -7% in experiment [4] (setting [7]); 92% (active) in experiment [4] (setting [8]); 94.8% (active) in experiment [4] (at 50.0 µM). In addition, the growth inhibition in experiment [6] (setting [7]) was 9%; in experiment [6] (setting [8]) it was 96% (active); in experiment [6] (at 50.0 µM), 98.4% (active); in experiment [5] (setting [7]) it was 69%; in experiment [5] (setting [8]), 92% (active); in experiment [5] (at 50.0 µM), 98.5% (active).
Turning to `C/C=C/C=C/C(=O)Nc1ccc([N+](=O)[O-])cc1`, the growth inhibition in experiment [1] (setting [7]) is 0%; in experiment [1] (setting [8]) it was 53%; in experiment [1] (at 50.0 µM), 39.8%; in experiment [2] (setting [7]), -5%; in experiment [2] (setting [8]), 39%; in experiment [2] (at 50.0 µM), -0.4%. Also, the growth inhibition in experiment [3] (setting [7]) was -1%; in experiment [3] (setting [8]), 74% (active); in experiment [3] (at 50.0 µM), 87% (active); in experiment [4] (setting [7]), -9%; in experiment [4] (setting [8]), 16%; in experiment [4] (at 50.0 µM), 10.7%. In addition, the growth inhibition in experiment [6] (setting [7]) is 0%; in experiment [6] (setting [8]), 63%; in experiment [6] (at 50.0 µM) it was 36.4%; in experiment [5] (setting [7]), 0%; in experiment [5] (setting [8]) it was 32%; in experiment [5] (at 50.0 µM), 32.4%.
Turning to `O=C1c2ccccc2C(O)(c2ccccc2)c2c(Cl)cccc21` (stereo unspecified), the growth inhibition in experiment [1] (setting [7]) was -1%; in experiment [1] (setting [8]), 27%; in experiment [1] (at 50.0 µM), 82.6% (active); in experiment [2] (setting [7]), -6%; in experiment [2] (setting [8]) it was 26%; in experiment [2] (at 50.0 µM) it was 90.7% (active). The growth inhibition is 0% in experiment [3] (setting [7]); 28% in experiment [3] (setting [8]); 80.8% (active) in experiment [3] (at 50.0 µM); 1% in experiment [4] (setting [7]); 21% in experiment [4] (setting [8]); 75.2% (active) in experiment [4] (at 50.0 µM). In addition, the growth inhibition in experiment [6] (setting [7]) is -5%; in experiment [6] (setting [8]), 14%; in experiment [6] (at 50.0 µM) it was 80% (active); in experiment [5] (setting [7]), -12%; in experiment [5] (setting [8]), 41%; in experiment [5] (at 50.0 µM), 96.7% (active).
In the case of `O=S(=O)(Nc1ccc(NS(=O)(=O)c2ccccc2)c(N2N=N2)c1)c1ccccc1`, the growth inhibition was 1% in experiment [1] (setting [7]); 69% in experiment [1] (setting [8]); 86.3% (active) in experiment [1] (at 50.0 µM); 2% in experiment [2] (setting [7]); 80% (active) in experiment [2] (setting [8]); 66.2% in experiment [2] (at 50.0 µM). Further, the growth inhibition was 4% in experiment [3] (setting [7]); 76% (active) in experiment [3] (setting [8]); 88.9% (active) in experiment [3] (at 50.0 µM); 0% in experiment [4] (setting [7]); 55% in experiment [4] (setting [8]); 79.1% (active) in experiment [4] (at 50.0 µM). Moreover, the growth inhibition in experiment [6] (setting [7]) was -2%; in experiment [6] (setting [8]), 62%; in experiment [6] (at 50.0 µM) it was 75.4% (active); in experiment [5] (setting [7]) it was -2%; in experiment [5] (setting [8]) it was 79% (active); in experiment [5] (at 50.0 µM), 76.6% (active).
Regarding `O=C(N/C(=C\c1cc(Cl)ccc1Cl)c1nc2ccc(Cl)cc2[nH]1)c1ccccc1`, the growth inhibition in experiment [1] (setting [7]) is 29%; in experiment [1] (setting [8]), 87% (active); in experiment [1] (at 50.0 µM) it was 93.2% (active); in experiment [2] (setting [7]) it was 17%; in experiment [2] (setting [8]), 82% (active); in experiment [2] (at 50.0 µM), 96.5% (active). The growth inhibition is 28% in experiment [3] (setting [7]); 81% (active) in experiment [3] (setting [8]); 93.8% (active) in experiment [3] (at 50.0 µM); 39% in experiment [4] (setting [7]); 84% (active) in experiment [4] (setting [8]); 91.9% (active) in experiment [4] (at 50.0 µM). Also, the growth inhibition is 31% in experiment [6] (setting [7]); 87% (active) in experiment [6] (setting [8]); 94.7% (active) in experiment [6] (at 50.0 µM); 14% in experiment [5] (setting [7]); 81% (active) in experiment [5] (setting [8]); 96.5% (active) in experiment [5] (at 50.0 µM).
